The full data set covers some 7,900 targets. This sample favours those with a hit. About 0.6% of all pairs of compound and target were hits. Unmarked numbers belong to inactive results.
Key:
Experiment in all cases: log2 fold change, soluble protein after heating vs DMSO (PISA); higher = thermal stabilisation; K562 cells, 10 uM, 30 min; active = over 0.2 and 3.5 SD of the protein, either way, in both replicates (recomputed)
erlotinib = compound: C#Cc1cccc(Nc2ncnc3cc(OCCOC)c(OCCOC)cc23)c1 [erlotinib]
In short: (§1)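 K562 cells at 2×10^6 cells/mL were treated with 10 μM compound for 30 min. Aliquots were heated for 3 min across 48°C-58°C, pooled, and extracted in PBS with 0.5% NP-40 at 4°C; soluble protein was the supernatant after 21,000xg for 90 min. Soluble protein was quantified by TMTpro 16plex LC-MS/MS with channel sums equalised, and reported as log2 fold change in thermal stability against DMSO controls, with values from duplicates.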

[1] = compound: C/C(=N\NC(=O)C1=CC(=CC=C1)S(=O)(=O)N2CCOCC2)/C3=C(C=CC(=C3)Cl)O
In short: as §1

[2] = compound: C1=CC(=C(C=C1Cl)C2=NC3=NC=CN=C3C(=N2)NC4=CC=NC=C4)F
In short: as §1

[3] = compound: C1=CC(=CC=C1C2=NC3=C(N2)C=C(C=C3)C(=O)N)OC4=CC=C(C=C4)Cl
In short: as §1

[4] = compound: C1=CC2=C(C=CC(=C2)/C=C\3/C(=O)NC(=NCC4=CC=CS4)S3)N=C1
In short: as §1

[5] = compound: C1=CC2=NC=CN=C2C=C1/C=C/3\C(=O)NC(=O)S3
In short: as §1

[6] = compound: C1=CC=C(C=C1)C2=NC(=C(N2)C3=CC=NC=C3)C4=CC(=C(C=C4)Cl)O
In short: as §1

[7] = compound: C1=CC=C2C(=C1)C3=NNC4=CC=CC(=C43)C2=O
In short: as §1

[8] = compound: C1CCN(C1)C(=O)NC2=CC=CC(=C2)NC3=NC=C(C(=N3)NCCC4=CN=CN4)Br
In short: as §1

[9] = compound: C1CN(CCC1(CC2=CC=C(C=C2)Cl)N)C3=NC=NC4=C3C=CN4
In short: as §1

IRAK-1-4 Inhibitor I = compound: C1COCCN1CCN2C3=CC=CC=C3N=C2NC(=O)C4=CC(=CC=C4)[N+](=O)[O-] [IRAK-1-4 Inhibitor I]
In short: as §1

ibrutinib = compound: C=CC(=O)N1CCC[C@@H](n2nc(-c3ccc(Oc4ccccc4)cc3)c3c(N)ncnc32)C1 [ibrutinib]
In short: as §1

[10] = compound: CC(=O)c1cnc2ccc(-c3cc(Cl)c(O)c(Cl)c3)nc2c1N[C@H]1CC[C@H](CN(C)C)CC1
In short: as §1

ralimetinib = compound: CC(C)(C)Cn1c(N)nc2ccc(-c3[nH]c(C(C)(C)C)nc3-c3ccc(F)cc3)nc21 [ralimetinib]
In short: as §1

[11] = compound: CC(C)(O)CC(=O)NCCn1ccc2ncnc(Nc3ccc(Oc4cccc(C(F)(F)F)c4)c(Cl)c3)c21
In short: as §1

[12] = compound: CC(C)C1=C2N=C(C=C(N2N=C1)NCC3=CC=CC=C3)NCCCCCCN
In short: as §1

[13] = compound: CC(C)C[C@@H](C=O)NC(=O)[C@H](CC(C)C)NC(=O)[C@H](CC(C)C)NC(=O)OCc1ccccc1
In short: as §1

pinometostat = compound: CC(C)N(C[C@H]1O[C@@H](n2cnc3c(N)ncnc32)[C@H](O)[C@@H]1O)[C@H]1C[C@@H](CCc2nc3cc(C(C)(C)C)ccc3[nH]2)C1 [pinometostat]
In short: as §1

[14] = compound: CC1=C(C(CC(=O)N1)C2=CC=C(C=C2)C(F)(F)F)C(=O)NC3=C(C=C4C(=C3)C=NN4)F
In short: as §1

[15] = compound: CC1=C(C2=C(C=C1)C(=O)C3=CC=CC=C3N2CCCN)C
In short: as §1

Sequence of UniProt P11182 (P11182 whole entry, looked up): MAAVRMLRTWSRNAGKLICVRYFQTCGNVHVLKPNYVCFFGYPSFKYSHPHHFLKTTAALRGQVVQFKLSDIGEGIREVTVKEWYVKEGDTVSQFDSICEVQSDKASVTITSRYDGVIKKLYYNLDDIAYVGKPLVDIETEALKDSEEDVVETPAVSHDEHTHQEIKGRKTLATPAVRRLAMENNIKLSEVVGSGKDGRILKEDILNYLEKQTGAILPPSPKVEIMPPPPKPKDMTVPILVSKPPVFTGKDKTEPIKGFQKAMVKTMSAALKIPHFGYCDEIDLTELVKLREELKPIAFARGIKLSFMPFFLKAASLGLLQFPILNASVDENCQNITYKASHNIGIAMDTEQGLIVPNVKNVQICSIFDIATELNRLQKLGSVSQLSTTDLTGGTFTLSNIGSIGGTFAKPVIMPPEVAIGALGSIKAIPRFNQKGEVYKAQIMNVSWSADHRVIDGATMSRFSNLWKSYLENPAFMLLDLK
Sequence of UniProt O60911 (O60911 whole entry, looked up): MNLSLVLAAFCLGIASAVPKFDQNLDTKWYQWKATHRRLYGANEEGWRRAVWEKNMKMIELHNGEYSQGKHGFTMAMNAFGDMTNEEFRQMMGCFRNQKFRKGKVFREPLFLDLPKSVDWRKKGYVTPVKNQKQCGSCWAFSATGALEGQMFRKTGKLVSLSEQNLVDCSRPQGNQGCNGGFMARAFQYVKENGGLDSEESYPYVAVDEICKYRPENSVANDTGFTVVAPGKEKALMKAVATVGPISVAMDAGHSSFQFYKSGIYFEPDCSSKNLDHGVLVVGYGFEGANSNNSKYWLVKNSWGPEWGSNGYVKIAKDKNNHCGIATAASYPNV
Sequence of UniProt Q9BU89 (Q9BU89 whole entry, looked up): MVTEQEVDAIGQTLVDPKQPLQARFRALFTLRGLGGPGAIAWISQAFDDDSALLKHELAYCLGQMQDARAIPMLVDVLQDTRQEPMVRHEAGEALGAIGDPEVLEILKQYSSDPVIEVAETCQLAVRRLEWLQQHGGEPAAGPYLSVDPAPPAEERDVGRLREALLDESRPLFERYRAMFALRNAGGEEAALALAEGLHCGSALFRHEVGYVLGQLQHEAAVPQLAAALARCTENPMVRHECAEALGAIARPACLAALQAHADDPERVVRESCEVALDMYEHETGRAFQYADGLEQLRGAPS
Sequence of UniProt Q96DA6 (Q96DA6 whole entry, looked up): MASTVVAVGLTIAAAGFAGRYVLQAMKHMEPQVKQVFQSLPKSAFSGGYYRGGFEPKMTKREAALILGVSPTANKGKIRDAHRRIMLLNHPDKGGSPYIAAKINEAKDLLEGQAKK
Sequence of UniProt P09622 (P09622 whole entry, looked up): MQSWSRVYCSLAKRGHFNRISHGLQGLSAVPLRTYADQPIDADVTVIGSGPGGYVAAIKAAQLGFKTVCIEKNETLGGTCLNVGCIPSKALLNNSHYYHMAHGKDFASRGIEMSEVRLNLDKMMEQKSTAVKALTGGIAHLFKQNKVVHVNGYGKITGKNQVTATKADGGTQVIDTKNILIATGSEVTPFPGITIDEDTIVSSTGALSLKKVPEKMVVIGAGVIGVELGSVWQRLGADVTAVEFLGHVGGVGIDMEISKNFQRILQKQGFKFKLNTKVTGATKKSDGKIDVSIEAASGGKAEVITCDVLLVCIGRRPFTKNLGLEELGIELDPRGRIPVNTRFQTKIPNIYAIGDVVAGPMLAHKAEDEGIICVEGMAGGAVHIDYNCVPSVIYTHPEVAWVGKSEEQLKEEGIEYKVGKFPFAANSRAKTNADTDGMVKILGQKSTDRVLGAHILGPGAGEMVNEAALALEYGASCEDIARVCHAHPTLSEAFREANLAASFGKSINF
Sequence of UniProt Q9BW60 (Q9BW60 whole entry, looked up): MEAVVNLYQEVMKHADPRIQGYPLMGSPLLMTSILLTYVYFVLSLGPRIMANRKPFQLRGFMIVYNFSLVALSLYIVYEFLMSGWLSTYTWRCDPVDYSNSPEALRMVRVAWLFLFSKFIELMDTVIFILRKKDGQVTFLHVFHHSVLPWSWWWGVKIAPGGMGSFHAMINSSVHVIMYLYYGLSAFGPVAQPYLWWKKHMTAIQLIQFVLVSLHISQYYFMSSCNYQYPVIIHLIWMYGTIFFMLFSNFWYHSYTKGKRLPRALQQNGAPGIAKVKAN
Sequence of UniProt O60231 (O60231 whole entry, looked up): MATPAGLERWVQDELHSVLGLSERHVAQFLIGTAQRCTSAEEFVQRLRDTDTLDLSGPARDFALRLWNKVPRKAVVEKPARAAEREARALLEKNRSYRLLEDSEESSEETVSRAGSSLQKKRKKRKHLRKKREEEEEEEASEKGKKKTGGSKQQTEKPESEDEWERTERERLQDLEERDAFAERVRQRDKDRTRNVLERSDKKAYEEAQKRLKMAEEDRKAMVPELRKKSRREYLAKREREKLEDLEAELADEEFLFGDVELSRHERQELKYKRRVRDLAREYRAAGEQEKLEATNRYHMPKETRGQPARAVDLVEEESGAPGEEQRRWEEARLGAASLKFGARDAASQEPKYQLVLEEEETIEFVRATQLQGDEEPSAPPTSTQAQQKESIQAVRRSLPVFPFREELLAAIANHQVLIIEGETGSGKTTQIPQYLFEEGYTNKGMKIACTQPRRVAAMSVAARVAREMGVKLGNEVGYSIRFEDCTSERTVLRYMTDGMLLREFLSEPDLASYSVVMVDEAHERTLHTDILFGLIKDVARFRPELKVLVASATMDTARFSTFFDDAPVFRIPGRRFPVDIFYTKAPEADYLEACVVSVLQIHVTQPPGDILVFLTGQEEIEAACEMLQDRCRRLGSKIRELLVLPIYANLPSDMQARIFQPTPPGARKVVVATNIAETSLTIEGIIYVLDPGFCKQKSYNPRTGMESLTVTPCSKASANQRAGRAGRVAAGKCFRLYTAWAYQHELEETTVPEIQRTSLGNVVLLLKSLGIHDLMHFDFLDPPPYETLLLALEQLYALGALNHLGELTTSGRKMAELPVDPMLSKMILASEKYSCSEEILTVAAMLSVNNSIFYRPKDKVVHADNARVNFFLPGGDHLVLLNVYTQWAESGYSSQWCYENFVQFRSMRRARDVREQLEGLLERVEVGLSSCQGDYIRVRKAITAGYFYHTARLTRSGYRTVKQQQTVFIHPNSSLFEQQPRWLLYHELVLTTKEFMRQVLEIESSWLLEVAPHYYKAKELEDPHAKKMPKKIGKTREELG
Sequence of UniProt Q9NV06 (Q9NV06 whole entry, looked up): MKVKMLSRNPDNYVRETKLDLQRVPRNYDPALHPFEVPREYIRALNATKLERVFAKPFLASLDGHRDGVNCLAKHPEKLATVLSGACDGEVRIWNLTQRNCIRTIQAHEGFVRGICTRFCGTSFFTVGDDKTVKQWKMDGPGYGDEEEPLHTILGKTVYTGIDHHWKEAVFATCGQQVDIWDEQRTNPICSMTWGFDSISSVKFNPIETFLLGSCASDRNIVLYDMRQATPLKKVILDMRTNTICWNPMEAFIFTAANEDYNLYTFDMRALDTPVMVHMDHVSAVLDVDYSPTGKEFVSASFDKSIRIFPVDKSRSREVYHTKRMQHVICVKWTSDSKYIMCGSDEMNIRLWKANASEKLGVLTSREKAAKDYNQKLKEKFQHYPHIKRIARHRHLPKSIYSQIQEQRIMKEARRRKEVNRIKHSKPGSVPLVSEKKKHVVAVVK
Sequence of UniProt Q5QJE6 (Q5QJE6 whole entry, looked up): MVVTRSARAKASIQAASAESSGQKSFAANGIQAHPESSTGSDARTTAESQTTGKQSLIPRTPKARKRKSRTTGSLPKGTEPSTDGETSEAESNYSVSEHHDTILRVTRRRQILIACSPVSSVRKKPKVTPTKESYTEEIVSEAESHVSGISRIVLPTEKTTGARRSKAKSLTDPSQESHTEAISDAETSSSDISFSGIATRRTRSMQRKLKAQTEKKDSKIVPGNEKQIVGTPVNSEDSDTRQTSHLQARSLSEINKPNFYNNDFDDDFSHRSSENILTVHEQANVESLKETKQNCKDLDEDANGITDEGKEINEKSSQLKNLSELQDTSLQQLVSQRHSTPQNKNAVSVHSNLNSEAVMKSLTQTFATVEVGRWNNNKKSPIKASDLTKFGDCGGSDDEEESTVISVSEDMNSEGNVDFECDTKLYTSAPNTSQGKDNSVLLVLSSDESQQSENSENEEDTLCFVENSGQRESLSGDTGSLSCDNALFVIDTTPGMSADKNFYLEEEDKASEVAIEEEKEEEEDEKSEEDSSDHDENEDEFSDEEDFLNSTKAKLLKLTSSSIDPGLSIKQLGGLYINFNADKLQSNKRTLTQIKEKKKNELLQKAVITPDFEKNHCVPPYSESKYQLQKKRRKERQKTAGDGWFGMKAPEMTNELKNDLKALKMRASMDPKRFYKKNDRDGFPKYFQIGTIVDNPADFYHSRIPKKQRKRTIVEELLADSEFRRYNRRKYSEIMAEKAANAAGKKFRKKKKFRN
Sequence of UniProt O60573 (O60573 whole entry, looked up): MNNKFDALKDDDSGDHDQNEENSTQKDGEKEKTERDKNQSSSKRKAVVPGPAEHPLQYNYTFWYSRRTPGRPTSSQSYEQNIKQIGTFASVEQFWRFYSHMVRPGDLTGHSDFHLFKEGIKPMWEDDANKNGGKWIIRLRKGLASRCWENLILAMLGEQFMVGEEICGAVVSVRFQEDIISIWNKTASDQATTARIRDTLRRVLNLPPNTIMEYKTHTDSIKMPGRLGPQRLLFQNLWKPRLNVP
Sequence of UniProt Q7Z7A3 (Q7Z7A3 whole entry, looked up): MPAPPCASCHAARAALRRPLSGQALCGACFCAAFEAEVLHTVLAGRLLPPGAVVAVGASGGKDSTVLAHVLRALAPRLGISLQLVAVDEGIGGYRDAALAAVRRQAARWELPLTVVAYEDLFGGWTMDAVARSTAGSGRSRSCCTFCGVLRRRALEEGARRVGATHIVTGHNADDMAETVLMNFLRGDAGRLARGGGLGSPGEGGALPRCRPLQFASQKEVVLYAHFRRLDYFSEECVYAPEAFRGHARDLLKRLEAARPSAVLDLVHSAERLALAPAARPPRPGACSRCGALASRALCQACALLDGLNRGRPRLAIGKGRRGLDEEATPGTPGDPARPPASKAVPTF

Row | Target | log2 fold change (erlotinib) | log2 fold change [1] | log2 fold change [2] | log2 fold change [3] | log2 fold change [4] | log2 fold change [5] | log2 fold change [6] | log2 fold change [7] | log2 fold change [8] | log2 fold change [9] | log2 fold change (IRAK-1-4 Inhibitor I) | log2 fold change (ibrutinib) | log2 fold change [10] | log2 fold change (ralimetinib) | log2 fold change [11] | log2 fold change [12] | log2 fold change [13] | log2 fold change (pinometostat) | log2 fold change [14] | log2 fold change [15]
1 | DUS2 (UniProt Q9NX74) | -0.002 | -0.022 | 0.043 | 0.088 | 0.166 | -0.011 | -0.009 | -0.123 | -0.028 | 0.021 | 0.014 | 0.041 | -0.063 | 0.033 | -0.161 | 0.043 | 0.044 | -0.001 | 0.035 | -0.1
2 | DHRS1 (UniProt Q96LJ7) | -0.045 | 0.995 (active) | -0.02 | -0.105 | 0.353 | -0.034 | 0.813 (active) | -0.163 | -0.163 | -0.021 | 0.037 | 0.105 | 0.045 | 0.014 | 0 | 0.614 | 0.21 | -0.087 | 0.003 | 0.071
3 | CTSB (UniProt P07858) | 0.021 | -0.037 | 0.026 | 0.003 | 0.038 | 0.016 | 0.009 | -0.017 | 0.007 | 0.04 | -0.009 | 0.032 | 0.013 | -0.044 | 0.011 | -0.426 (active) | 0.037 | -0.031 | 0.042 | -0.053
4 | DLD (UniProt P09622) | 0.001 | -0.018 | 0.044 | -0.083 | -0.007 | -0.018 | 0.032 | -0.018 | 0.031 | 0.054 | 0.079 | 0.007 | 0.043 | -0.004 | -0.043 | -0.125 | -0.029 | 0.001 | 0.014 | -0.008
5 | DOHH (UniProt Q9BU89) | -0.001 | -0.102 | -0.046 | 0 | 0.083 | -0.183 | 0.064 | 0.038 | -0.051 | 0.026 | 0.127 | 0.137 | 0.103 | 0.004 | 0.244 | 0.045 | -0.106 | 0.011 | 0.02 | 0.189
6 | DNAJC19 (UniProt Q96DA6) | -0.009 | 0.014 | 0.055 | 0.001 | -0.005 | 0.04 | 0.052 | -0.022 | -0.012 | 0.016 | 0.045 | 0.024 | 0.038 | 0.029 | -0.054 | -0.153 | -0.006 | -0.013 | 0.016 | 0.023
7 | DHX16 (UniProt O60231) | 0.01 | 0.05 | 0.224 | 0.027 | 0.007 | -0.01 | 0.014 | 0.013 | -0.044 | 0.024 | -0.006 | 0 | -0.257 (active) | -0.001 | -0.025 | -0.002 | 0.009 | 0.004 | -0.045 | 0.159
8 | DBT (UniProt P11182) | -0.041 | -0.019 | -0.021 | 0.049 | -0.03 | 0.038 | 0.099 | -0.01 | -0.006 | -0.065 | -0.004 | 0.019 | 0.021 | 0.109 | 0.006 | 0.027 | 0.023 | 0.002 | 0.015 | 0.352 (active)
9 | CTU1 (UniProt Q7Z7A3) | 0.05 | -0.01 | 0.079 | 0.047 | 0.079 | 0.011 | 0.04 | 0.042 | 0.032 | 0.008 | 0.026 | 0.041 | 0.02 | 0.005 | -0.054 | -0.052 | -0.041 | 0.007 | 0.007 | -0.021
10 | DNTTIP2 (UniProt Q5QJE6) | -0.111 | -0.186 | -0.242 | 0.038 | 0.005 | -0.043 | -0.069 | -0.269 | -0.004 | -0.111 | -0.027 | 0.045 | -0.265 | 0.089 | 0.046 | -0.234 | 0.046 | 0.266 | -0.017 | -0.975 (active)
11 | CTSV (UniProt O60911) | 0.043 | -0.105 | 0.023 | -0.054 | 0.035 | -0.004 | 0.024 | 0.023 | 0.04 | 0.022 | 0.032 | -0.002 | 0.09 | -0.035 | -0.005 | -0.917 (active) | 0.14 | 0.011 | -0.054 | 0.125
12 | E2F4 (UniProt Q16254) | 0.021 | -0.003 | 0.019 | -0.003 | 0.029 | 0.043 | -0.064 | -0.02 | -0.071 | -0.022 | -0.025 | -0.009 | -0.073 | 0.011 | -0.072 | -0.167 | 0.038 | 0.001 | 0 | -0.119
13 | ELOVL1 (UniProt Q9BW60) | -0.022 | 0.019 | -0.01 | -0.059 | 0.036 | 0.011 | 0.069 | -0.11 | -0.124 | 0.014 | 0.079 | -0.006 | 0.018 | 0.029 | -0.197 | -0.628 (active) | 0.036 | 0.063 | 0.016 | 0.099
14 | DCAF13 (UniProt Q9NV06) | -0.085 | -0.172 | -0.441 | 0.079 | -0.114 | -0.05 | -0.034 | -0.047 | 0.044 | -0.094 | -0.079 | 0.019 | 0.101 | 0.077 | 0.032 | -0.078 | 0.165 | 0.263 | 0.037 | -0.33
15 | EIF4E2 (UniProt O60573) | 0.013 | 0.056 | -0.026 | -0.045 | -0.007 | -0.054 | -0.111 | -0.009 | -0.032 | -0.008 | 0.064 | -0.007 | -0.272 | 0.012 | -0.036 | -0.109 | 0.118 | 0.043 | 0.056 | 0.116
16 | ETNK1 (UniProt Q9HBU6) | 0.004 | 0.128 | 0.244 | -0.001 | -0.126 | 0.035 | 0.037 | 0.028 | -0.033 | -0.119 | 0.035 | -0.05 | 0.044 | -0.017 | -0.205 | 0.087 | 0.043 | 0.019 | -0.015 | 0.079

Reference: the supplement of paper PMC10849652
